Measurements as given in the supplement of paper PMC6555819.

test system: VDR:RXRa (NR concentration 270 nM, RXRa partner concentration 90 nM); test: PBM binding z-score (relative to random genomic background probes); higher = stronger binding; sequences stand for … in GC…GCGATTGACAGCGTAGAATGAAGG
Protocol: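 Protein-binding microarray (Agilent 4x180K custom design, double-stranded 60-nt probes: 5' GC cap, 34-nt variable region, 24-nt constant primer region; full probe sequence given). Purified or IVT nuclear receptor:RXRα heterodimers (3:1 NR:RXRα, mostly 270:90 nM) or homodimers were incubated for 1 h in PBS with 2% milk and no ligand, then detected with Alexa488 antibodies. Fluorescence from o1-orientation probes (~5 replicates averaged) was converted to z-scores against 500 random hg19 background probes. Variable regions are seed direct-repeat (DR0–DR5) sites, all their single-nucleotide variants and half-site ablations.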

Row | Sequence | PBM binding z-score
1 | TCGAGTAGGTTAGGGGCATTCCGAATGGCGTCGA | 0.256
2 | AGAATGAGGTTATACGTAGATCGGGGAAGAAAGT | 1.43
3 | CCTTACGGGTCAAGGTTATAACACGGGTGGTACG | 3.51
4 | CCGACTGGGGCAGAAAAGTTACCATACCATCCGG | -0.576
5 | GCATATAGTTAATACAAGGTGAAAGTCCGATTGT | 0.11
6 | GGAACGAGTGCATTCGAGTTGATAGCATGGCGAT | 2.95
7 | GCGTCTGGGGCAAAGCAGGTTACCATAAGGTTGG | 0.117
8 | GCTAGTTGGTCAGTAAAAGGTCTCACACCGGTCG | -0.141
9 | TCTCGGAGGACACGAAGATCAGAGCTTTCCAGAG | -0.165
10 | TCATATAGGTAAACAGGTGAAACTCCGTAAGTTA | 1.19
11 | CCGACTGGGGCAAAAAGGTTACCATACCATCCGG | 1.28
12 | TTACCAAGGTGAGCTAAGGTCGTTGATCCAACTC | 3.13
13 | CAAACTAGGACAAGGTCAAAGTCGGTTTGTGCCA | 4.36
14 | CCTAGTTAGTCAGGAGGTCACACACCGGATATGA | 3.97
15 | CGAACTAGGTCATAACAGGACAGTGAAGGATGAT | 1.89
16 | GTAACGAGGGCAAAGTTGATAGCATCTGTCGACG | 1.53
17 | CAAACTAGGTCAAAGGTGAAAGTCGAGCCAACCA | 4.04
18 | CCTATTAGTTGACCATAAGGGCTACCGAAGCTCG | 0.25
19 | AGGATGAGGTTACCAAAGATCAGGGAAACGCTTG | 1.45
20 | CCGACTGGCGCAAAGGTTACCATACTCAGTACGA | 0.854

Row | Sequence | PBM binding z-score
21 | CCTAGCATGCCAATCTGGGTCACTCAAGGCTTGA | 0.733
22 | AGTCAAAGTTCATCTCGGTAACGTAAGATATGCT | 4.8
23 | AGTCAAAGTTCAGGACGAGGTAACGTCAAGCACG | 3.07
24 | TGTATTAGTTGAAGGGCAACCGACGAGTCCGTTT | 0.926
25 | ATATGTAGGTTATCGTGTCATTCAGTTTGCGCAT | 2.28
26 | AATACAGGGTCATCGTAGGCCAGAGAACGCACAG | 5.24
27 | ATCTCTAGGTAAACATAGTTCAGTGAATGCAAAT | 1.34
28 | TTACCAATGTGAGCTGAGGTCGTTGATCCAACTC | 1.78
29 | CAGCCTACGTCAGGGCCAGTATAGGAGGAACGTT | -0.587
30 | TCTAGCACGCCAGAGGGTCACTCAAGAGGTACGG | 1.37
31 | ACTAGCAGGCCAAGTTTAGGTCACTCAAACAAAG | 0.781
32 | TGTCAAAGTTCAAAGGTACCGTAAGTATCCACAC | 4.41
33 | AGAATGAGGTTATACGTAGATCAGCGAAGAAAGT | 0.978
34 | CCTTTTAGTTGACCATAAGGGCAACCGAAGCTCG | 1.28
35 | ATATGTAGGGTACATCCGGGTCATTCAGGCTATG | 5.09
36 | ATATCTAGGTTAGCTGGGGTCATTCAGACTAGGC | 6.03
37 | TCTGCTAGATCAGTTGGTCAGCTAACGAGCTGCC | -0.706
38 | CGAACGAGGGCAGGAGTTGATAGCAAATGCCGAT | -0.167
39 | CTACCATGGTGAACAAGGTCGTTGATTACTATTC | 3.04
40 | GCGACTGGGGCATCAGGAGGTTACCATAACTTAA | 0.558
